Publication PMC4336329 (PLoS ONE, 2015)
About 14,000 (4.5%) of roughly 310,000 compounds showed an effect of 50% or more. The effect is printed as a negative number. The sample as a whole holds a higher share of strong results than the screen did.

The molecules below were run against human ether-à-go-go-related gene (hERG) potassium channel (human, UniProt Q12809) (assay: primary screen, population patch clamp on CHO cells stably expressing hERG; higher = less effect of the substance).
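Also: peak tail current of the secondary pulse compared with the same well before compound.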

Chain of human ether-à-go-go-related gene (hERG) potassium channel (Q12809 whole entry, looked up): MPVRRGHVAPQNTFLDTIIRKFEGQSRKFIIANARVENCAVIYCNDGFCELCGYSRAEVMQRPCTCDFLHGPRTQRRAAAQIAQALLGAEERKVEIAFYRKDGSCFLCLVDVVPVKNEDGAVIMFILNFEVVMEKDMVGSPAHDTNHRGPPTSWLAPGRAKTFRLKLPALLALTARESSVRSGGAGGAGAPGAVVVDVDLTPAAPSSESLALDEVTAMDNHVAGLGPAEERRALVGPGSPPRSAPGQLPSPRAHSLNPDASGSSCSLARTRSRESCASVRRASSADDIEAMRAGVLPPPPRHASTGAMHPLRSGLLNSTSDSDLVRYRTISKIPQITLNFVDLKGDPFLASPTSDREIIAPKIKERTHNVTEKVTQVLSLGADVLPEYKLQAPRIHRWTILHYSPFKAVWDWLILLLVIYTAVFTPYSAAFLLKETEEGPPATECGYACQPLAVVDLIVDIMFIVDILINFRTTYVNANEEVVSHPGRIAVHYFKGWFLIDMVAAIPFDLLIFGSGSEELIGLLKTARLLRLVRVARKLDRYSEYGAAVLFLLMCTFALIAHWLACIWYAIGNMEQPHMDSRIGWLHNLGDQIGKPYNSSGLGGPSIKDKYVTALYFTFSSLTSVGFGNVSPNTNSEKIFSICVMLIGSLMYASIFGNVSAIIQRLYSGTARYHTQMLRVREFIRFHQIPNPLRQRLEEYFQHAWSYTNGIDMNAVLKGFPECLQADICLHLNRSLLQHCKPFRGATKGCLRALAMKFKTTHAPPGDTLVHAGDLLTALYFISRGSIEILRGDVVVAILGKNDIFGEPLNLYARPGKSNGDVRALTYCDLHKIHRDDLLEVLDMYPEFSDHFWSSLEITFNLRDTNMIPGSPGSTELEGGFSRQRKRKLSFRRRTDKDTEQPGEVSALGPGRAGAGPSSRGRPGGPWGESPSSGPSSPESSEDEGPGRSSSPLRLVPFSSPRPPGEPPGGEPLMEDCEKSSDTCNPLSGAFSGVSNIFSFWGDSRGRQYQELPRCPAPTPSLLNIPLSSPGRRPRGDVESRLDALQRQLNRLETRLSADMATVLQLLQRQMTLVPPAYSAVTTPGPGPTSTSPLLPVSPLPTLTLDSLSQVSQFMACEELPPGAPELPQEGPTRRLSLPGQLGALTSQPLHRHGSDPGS

Row | Structure (SMILES) | hERG current change (%, negative = inhibition) at 10uM
1 | COc1ccc(C2=NS(=O)(=O)N(C)C(C(=O)N(C)Cc3ccccc3)=C2)cc1OC | -6.75%
2 | O=C(CCS(=O)(=O)c1ccc(Br)cc1)N1CCN(c2ccc(F)cc2)CC1 | -66.3%
3 | CCOC(=O)Cc1csc(NC(=O)/C=C/c2ccc(Cl)cc2)n1 | -9.29%
4 | N#C/C(=C\c1ccc(N2CCCCC2)o1)C(N)=O | 7.71%
5 | CCN(CC)c1ccc(NC(=O)Nc2cccc3ccccc23)cc1 | 7.7%
6 | COc1ccc(OC)c(C2=NOC(C(=O)Nc3cc(C)on3)C2)c1 (stereo not shown) | 17.2%
7 | O=C(NCC1CCCO1)c1cccc(Oc2c(Cl)cccc2[N+](=O)[O-])c1 (stereo not shown) | -0.562%
8 | CCOc1cccc(CN2CCC(n3nccc3NC(=O)C3CC3)CC2)c1O | -64.2%
9 | C[C@@H](O)c1nc2ccccc2n1N | 9.12%
10 | Cc1ccc(C(=O)N[C@H](C(=O)OCC(=O)NC2CCS(=O)(=O)C2)C(C)C)cc1 (stereo partly shown) | 11.6%
11 | CCOC(=O)C1CCCN(Cc2ccc(OC)cc2OC)C1 (stereo not shown) | -52.7%
12 | CCCCN(C)CCNC(=O)c1ccc2c(c1)NC(=O)C(N1CCCCC1)S2 (stereo not shown) | 2.48%
13 | Cc1ccsc1/C=N/NC(=O)CN1CCN(S(=O)(=O)c2ccc(Br)cc2)CC1 | -41.7%
14 | OC1(c2ccc(F)cc2)CCN(Cc2cccnc2)CC1 | 4.22%
15 | COc1cccc(OCC(O)CN2CCN(c3ncccn3)CC2)c1.Cl (stereo not shown) | -11%
16 | CC1CCCCC1NC(=O)C1CCN(c2c3c(nc4ncnn24)CCC3)CC1 (stereo not shown) | 4.49%
17 | CC(C)=CCc1c(-c2ccc(O)cc2O)oc2c3c(cc(O)c2c1=O)OC(C)(C)C=C3 | 17.6%
18 | COCCNC(=O)c1cc(-c2ccccc2)n(Cc2cc(C)no2)n1 | 0.26%
19 | COc1ccccc1CC(=O)N(Cc1ccccc1)c1ccc(C)cc1 | -16%
20 | CCOc1ccc(CN2CCN(Cc3ccsc3)C(CCO)C2)cc1CO (stereo not shown) | -39.4%
21 | COc1ccc(C2=NS(=O)(=O)N(C)C(C(=O)Nc3ccc4c(c3)OCO4)=C2)cc1 | -4.37%
22 | COc1ccc(CN(CC2CCC(C(=O)O)CC2)C(=S)Nc2cc(C)cc(C)c2)cc1 (stereo not shown) | 19.6%
23 | O=C(c1cccs1)N1CCN(c2nc3ccc([N+](=O)[O-])cc3s2)CC1 | -7.47%
24 | Cc1ccc(S(=O)(=O)N2CCCCC2)cc1NC(=O)c1cc(=O)[nH]c2ccccc12 | -6.61%
25 | CC1(C)Cc2c(c(N3CCCC3)nc3sc4c(N5CCNCC5)ncnc4c23)CO1 | -35.2%
